{"source": "PubChem BioAssay (EPA / NIEHS)", "note": "Where “and” joins values, the source holds several entries; their conditions need not be identical. Identical values can stand only once. A structure can be active in one record and inactive in another. Calls of active or inactive are those of the source. The calls were made as follows: active = hit-call score of the fitted dose curve at least 0.9, where 1 is the maximum; inactive = score below 0.9."}
{"read-out": "Tissue Factor, F3 (gene 2152)", "assay": "BSK_LPS_TissueFactor: BioMAP Diversity Plus: LPS Assay for Tissue Factor Biomarker Activity (AID 2283084)", "conditions": "primary human HUVEC with PBMC; actives raise or lower the signal", "method": "BSK_LPS is a cell-based, multiplexed-readout assay that uses umbilical vein endothelium and peripheral blood mononuclear cells, a human vascular primary cell co-culture, with measurements taken at 24 hours after chemical dosing in a 96-well plate.BSK_LPS_TissueFactor is an assay component measured in the BSK_LPS assay. It measures CD142 Tissue Factor antibody related to regulation of gene expression using ELISA technology.Data from the assay component BSK_LPS_TissueFactor was analyzed into 1 assay endpoint. This assay endpoint, BSK_LPS_TissueFactor, was analyzed with bidirectional fitting relative to DMSO as the negative control and baseline of activity. Using a type of binding reporter, gain or loss-of-signal activity can be used to understand changes in the signaling as they relate to the gene F3. Furthermore, this assay endpoint can be referred to as a primary readout, because this assay has produced multiple assay endpoints where this one serves a signaling function. To generalize the intended target to other relatable targets, this assay endpoint is annotated to the cytokine intended target family, where the subfamily is coagulation factor.\nThe levels of cell surface (or secreted, indicated by the prefix \"s\") biomarker endpoints were measured by ELISA. Overt cytotoxicity to cells in confluent adherent cultures (all systems other than the BT system) was assessed by measuring total protein levels using sulforhodamine B (SRB) staining in parallel cultures at the time of biomarker measurements, indicated as SRB endpoints. For proliferation assays for adherent cell types, individual cell types are cultured at sub-confluence and relative cell numbers quantified by SRB staining at time points optimized for each system (48 h: 3C and CASM3C systems; 72 h: BT and HDF3CGF systems; 96 h: SAg system). SRB was performed by staining cells with 0.1% SRB after fixation with 10% TCA and reading wells at 560 nm.Viability and proliferation of PBMC (T cells) was quantified by Alamar Blue reduction for the SAg and BT systems. For PBMC viability (referred to as PBMC Cytotoxicity within the assay endpoint names), cells were plated (75,000/well in a 96-well plate) and then chemical samples added for 1 h before addition of activators, SEB and TSST-1 (20 ng/mL final concentration each). Cells were incubated for 90 h. Then, Alamar Blue (20 uL/well) (Invitrogen, Cat DAL1100) was added for 6 h, and the plates were read with a fluorescence microplate reader at 546/580 nm (excitation/emission). For PBMC proliferation, cells were plated and activated as above but incubated for only 16 h prior to addition of Alamar Blue. Plates were read after 6 h."}
{"smiles": "CON(C)C(=O)Nc1ccc(Cl)c(Cl)c1", "outcome": "inactive"}
{"smiles": "CC(C)C1(C)N=C(c2nc3ccccc3cc2C(=O)O)NC1=O", "note": "(stereo not given)", "outcome": "inactive"}
{"smiles": "CCCC1COC(Cn2cncn2)(c2ccc(Cl)cc2Cl)O1", "note": "(stereo not given)", "outcome": "inactive"}
{"smiles": "CCOP(=S)(OCC)SCn1c(=O)oc2cc(Cl)ccc21", "outcome": "inactive"}
{"smiles": "CO/C=C(/C(=O)OC)c1ccccc1Oc1cc(Oc2ccccc2C#N)ncn1", "outcome": "inactive", "AC50": "35.3 µM (active)"}
{"smiles": "CNC(=S)S", "outcome": "inactive"}
{"smiles": "N#Cc1nn(-c2c(Cl)cc(C(F)(F)F)cc2Cl)c(N)c1S(=O)C(F)(F)F", "note": "(stereo not given)", "outcome": "inactive"}
{"smiles": "CN(C)C(=S)SSC(=S)N(C)C", "AC50": "14.5 µM (active)"}
{"smiles": "COP(=S)(OC)Oc1nc(Cl)c(Cl)cc1Cl", "AC50": "25.3 µM (active)"}
{"smiles": "COc1ccc(C(c2ccc(OC)cc2)C(Cl)(Cl)Cl)cc1", "outcome": "inactive"}
{"smiles": "COc1nc(C)nc(NC(=O)NS(=O)(=O)c2ccccc2Cl)n1", "outcome": "inactive"}
{"smiles": "CC(C)Oc1cc(-n2nc(C(C)(C)C)oc2=O)c(Cl)cc1Cl", "outcome": "inactive"}
{"smiles": "CCCCC(CC)COC(=O)c1ccccc1C(=O)OCC(CC)CCCC", "note": "(stereo not given)", "outcome": "inactive"}
{"smiles": "COC(=O)N(OC)c1ccccc1COc1ccn(-c2ccc(Cl)cc2)n1", "outcome": "inactive"}
{"smiles": "CCCCOC(=O)c1ccccc1C(=O)OCCCC", "outcome": "inactive"}
{"smiles": "CCOC(=O)C(Cl)Cc1cc(-n2nc(C)n(C(F)F)c2=O)c(F)cc1Cl", "note": "(stereo not given)", "outcome": "inactive"}
{"smiles": "CCOC(=O)CC(SP(=S)(OC)OC)C(=O)OCC", "note": "(stereo not given)", "outcome": "inactive"}
{"smiles": "CCON=C(CC)C1=C(O)CC(c2c(C)cc(C)cc2C)CC1=O", "note": "(stereo not given)", "outcome": "inactive"}
{"smiles": "N#CC(CCc1ccc(Cl)cc1)(Cn1cncn1)c1ccccc1", "note": "(stereo not given)", "outcome": "inactive"}
{"smiles": "Oc1ccccc1-c1ccccc1", "outcome": "inactive"}
{"smiles": "Fc1ccc(Oc2ccnc3cc(Cl)cc(Cl)c23)cc1", "AC50": "32.3 µM (active)"}
{"smiles": "C=CCC1=C(C)[C@@H](OC(=O)[C@@H]2[C@@H](C=C(C)C)C2(C)C)CC1=O", "outcome": "inactive"}
{"smiles": "OC(c1ccc(Cl)cc1)(c1cncnc1)c1ccccc1Cl", "note": "(stereo not given)", "outcome": "inactive"}
{"smiles": "N#Cc1cc(Br)c(O)c(Br)c1", "outcome": "inactive"}
{"smiles": "C=CCC1=C(C)C(OC(=O)C2C(C=C(C)C)C2(C)C)CC1=O", "note": "(stereo not given)", "AC50": "33.8 µM (active) and 31.9 µM (active)", "outcome": "inactive"}
{"smiles": "CS/C(C)=N/OC(=O)N(C)SN(C)C(=O)O/N=C(\\C)SC", "AC50": "32.1 µM (active)"}
{"smiles": "CCNc1nc(Cl)nc(NC(C)C)n1", "outcome": "inactive"}
{"smiles": "COc1cnc(OC)n2nc(NS(=O)(=O)c3c(OCC(F)F)cccc3C(F)(F)F)nc12", "outcome": "inactive"}
{"smiles": "CCOc1cc(Oc2ccc(C(F)(F)F)cc2Cl)ccc1[N+](=O)[O-]", "outcome": "inactive"}
{"smiles": "CCCCNC(=O)n1c(NC(=O)OC)nc2ccccc21", "outcome": "inactive"}
{"smiles": "O=C(O)c1nc(Cl)ccc1Cl", "outcome": "inactive"}
{"smiles": "CC(Oc1ccc(Cl)cc1Cl)C(=O)O", "note": "(stereo not given)", "outcome": "inactive"}
{"smiles": "CCc1nn(C)c(C(=O)NCc2ccc(C(C)(C)C)cc2)c1Cl", "AC50": "20 µM (active)"}
{"smiles": "CNC(=O)ON=CC(C)(C)SC", "outcome": "inactive"}
{"smiles": "CC1COC(Cn2cncn2)(c2ccc(Oc3ccc(Cl)cc3)cc2Cl)O1", "note": "(stereo not given)", "AC50": "30.2 µM (active)"}
{"smiles": "COC(=O)C=C(C)OP(=O)(OC)OC", "outcome": "inactive"}
{"smiles": "COc1nc(NC(C)C)nc(NC(C)C)n1", "outcome": "inactive"}
{"smiles": "Cc1c(F)c(F)c(COC(=O)C2C(/C=C(\\Cl)C(F)(F)F)C2(C)C)c(F)c1F", "note": "(stereo not given)", "outcome": "inactive"}
